From PubChem BioAssay AID624170 (National Center for Advancing Translational Sciences (NCATS), 2012) come the findings set out here.

Among all 410,000 compounds or so, about 850 (0.21%) were called active. Entries that show only a call come without a potency. Another 2% or so got no clear call; they are omitted. The sample holds actives, similar compounds and a random draw of the others, so the mix is not that of the screen. Calls come from the whole dose curve; as a rule, active = well fitted inhibition curve with a large enough effect; inconclusive = small, poorly fitted or top-dose-only effect, or another doubt; inactive = no such curve, though single readings can be large or run the other way.
Potency is the fitted concentration of half-maximal effect.

The target in the assay is Glutaminase kidney isoform, mitochondrial (Homo sapiens) (UniProt O94925). Nature of the assay: qHTS for Inhibitors of Glutaminase (GLS). To be noted: GLS enzymatic activity, qHTS titration; series mostly up to 45.5 µM. An excerpt: Glutaminase (GLS) catalyzes the hydrolysis of glutamine into glutamate and ammonia. It plays a critical role in glutaminolysis, which is an important energy source for proliferating cells. It was shown that c-Myc, an oncogenic transcription factor known to regulate microRNAs and to stimulate cell proliferation, increases glutamine metabolism by stimulating the expression of GLS via direct suppression of miR23a and miR23b.
Chain of Glutaminase kidney isoform, mitochondrial (Homo sapiens) (O94925 whole entry, looked up, canonical isoform): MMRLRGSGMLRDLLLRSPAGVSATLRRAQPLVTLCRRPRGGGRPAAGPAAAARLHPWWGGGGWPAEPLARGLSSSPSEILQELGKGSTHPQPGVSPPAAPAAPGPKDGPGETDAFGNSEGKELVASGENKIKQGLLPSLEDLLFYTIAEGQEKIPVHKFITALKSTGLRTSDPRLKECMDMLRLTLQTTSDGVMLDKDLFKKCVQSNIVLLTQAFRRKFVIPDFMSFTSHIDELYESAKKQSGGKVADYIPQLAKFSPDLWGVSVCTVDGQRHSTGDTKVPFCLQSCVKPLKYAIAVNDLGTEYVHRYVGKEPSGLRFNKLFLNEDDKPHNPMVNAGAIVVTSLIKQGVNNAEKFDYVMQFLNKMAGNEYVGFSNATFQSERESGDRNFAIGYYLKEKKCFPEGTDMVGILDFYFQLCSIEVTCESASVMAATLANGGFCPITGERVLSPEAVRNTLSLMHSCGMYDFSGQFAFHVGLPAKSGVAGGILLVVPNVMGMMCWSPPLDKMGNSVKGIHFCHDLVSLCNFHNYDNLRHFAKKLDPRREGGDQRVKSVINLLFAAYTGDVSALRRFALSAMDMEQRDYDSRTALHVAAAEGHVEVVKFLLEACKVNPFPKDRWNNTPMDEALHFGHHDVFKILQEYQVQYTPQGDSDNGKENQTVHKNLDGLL
GLS is also thought to play a pathogenic role on HAD using a human HIV-1 infected macrophage system. […] GLS inhibition limits glutamate release and provides neuroprotection against HIV-1 infected macrophages.
The overall goal of this project is to identify small molecule inhibitors of GLS through quantitative high throughput screening (qHTS) of the MLSMR. A validated potent and selective inhibitor can be used as a tool molecule to further study the pharmacology of its target as well as explore its potential therapeutic application in cancer and inflammatory neurological disorders, such as HIV1-associated dementia (HAD) and multiple sclerosis.
NIH Chemical Genomics Center [NCGC]
NIH Molecular Libraries Probe Centers Network [MLPCN]
Assay Submitter (PI): Barbara S. Slusher, Johns Hopkins University
Three 3 uL of hKGA is dispensed into black well 1536-well plates in 45 mM KH2PO4 (pH 8.2), 0.02% Tween-20. Then 23 nL of compounds are added through pin tool transfer. To this, 1 uL of 1mM L-Glutamine and 1 uL of a solution of L-Glutamateoxidase, HRP, Amplex red are added. Plate is centrifuged for 25 sec before an initial fluorescence read is obtained on the ViewLux, after 30 min of RT incubation, the final read is taken on the ViewLux.
As to `CCOc1ccc(-n2c(O)c(/C=N/Nc3nc(C)cc(C)n3)c3ccccc3c2=O)cc1`, the Potency is 11.2 µM (active).

As to `O=C(CC1Oc2ccccc2NC1=O)NCc1ccc(F)cc1` (stereo not given), the Potency result is “inactive”. As for `Cn1cnc2c1c(=O)n(Cc1ccccc1C#N)c(=O)n2C`, the entry is “inactive”; as for `O=[N+]([O-])c1c(NCCO)cc(Sc2nc3ccccc3s2)c2nonc12`, “inactive”; as for `Cc1c(O)cc2c(c1C)O[C@](C)(CCC[C@H](C)CCC[C@H](C)CCCC(C)C)CC2`, “inactive”. Next, `COc1ccc(/C(O)=C2/C(=O)C(=O)N(CCCN(C)C)C2c2ccccc2)cc1OC` (stereo not given): “inactive”.

For the compound `COc1ccc(C)cc1N(C)C(=O)c1c(C)oc2ncnc(N3CCOCC3)c12`, the Potency entry is “inactive”. As for `CC(=O)c1ccc(S(=O)(=O)NCCC(=O)N2CCN(c3ccccn3)CC2)cc1`, the entry is “inactive”.

Regarding `CC(C)CCN(C(=O)Nc1ccc(Cl)c(Cl)c1)C(C)c1cccs1` (stereo not given), the Potency result was “inactive”.

Turning to `O=C(Nc1ccc(Oc2ccccc2)cc1)C1CCN(S(=O)(=O)c2ccc(Cl)cc2)CC1`, the Potency result is “inactive”. Next, `COc1cc2c(cc1OC)[C@@H](Cc1cc(OC)c(OC)c(OC)c1)[N+](C)(CCCOC(=O)CC/C=C/CCC(=O)OCCC[N+]1(C)CCc3cc(OC)c(OC)cc3[C@H]1Cc1cc(OC)c(OC)c(OC)c1)CC2` (stereo not given in full): “inactive”.

Regarding `CC(C)(C)C(=O)NCCCNc1ccc([N+](=O)[O-])cc1`, the Potency result is “inactive”. As for `Nc1ccc2nc3c(=O)[nH]c(=S)[nH]c3nc2c1`, the figure is 3.16 µM (active); as for `COc1ccnc(C[S@@](=O)[C@@H]2Nc3ccc(OC(F)F)cc3N2)c1OC`, “inactive”; as for `Cc1c(Cl)cccc1NC(=O)C1CCCN(C(=O)c2cnn(-c3ccccc3)c2-n2cccc2)C1` (stereo not given), “inactive”. Next, `Cn1c(=O)c2c(nc(NCCc3ccccc3)n2Cc2ccccc2Br)n(C)c1=O`: “inactive”.

For `C/C=C/C=N/NC(=O)c1ccncc1`, the Potency entry was “inactive”. Next, `NCCCCC(N)C(=O)O` (stereo not given): “inactive”. As for `Cc1cccc(NC(=O)CSc2nc(-c3ccco3)cc(C(F)(F)F)n2)c1C`, the entry is “inactive”; as for `CCOC(=O)c1c(C)oc2nc(C)nc(N3CCN(c4ccc(OC)cc4)CC3)c12`, “inactive”. As for `Cc1ccc(Cl)cc1N1CCN(C(=O)CN2C(=O)COc3ccc(S(=O)(=O)N4CCOCC4)cc32)CC1`, the entry is “inactive”; as for `CCOc1ccc(NC(=O)c2c(NC(=O)Cc3ccccc3)sc3c2CCC(C)C3)cc1` (stereo not given), “inactive”.

Consider `CCN1C(=O)c2cccc3c(S(=O)(=O)Nc4ccccc4O)ccc1c23`, for which the Potency is 11.2 µM (active). Next, `CCOc1cc2[nH]c(=S)n(Cc3ccc(C(=O)N4CCN(C)CC4)cc3)c(=O)c2cc1OCC`: “inactive”. On to `CCOC(=O)C1Nc2ccc(C(F)(F)F)cc2C2C=CCC12` (stereo not given), for which the Potency result was “inactive”. As for `Cc1ccnc(SC2CC(=O)N(c3ccccc3)C2=O)n1` (stereo not given), the entry is “inactive”. As for `CC(=O)OC1C([N+]2(C)CCCCC2)C[C@H]2C3CC[C@H]4C[C@H](OC(C)=O)C([N+]5(C)CCCCC5)CC4(C)C3CCC12C` (stereo not given in full), the Potency result was “inactive”. As for `Cc1ccc(S(=O)(=O)n2nc(C)c(S(=O)(=O)N3CCCCCC3)c2C)cc1`, the entry is “inactive”. As for `CCC1CCCCN1C(=O)CSc1nc2c(c(=O)n(C)c(=O)n2C)n1C` (stereo not given), the entry is “inactive”. As for `O=C(O)c1cccc(S(=O)(=O)Nc2ccc(O)cc2Sc2nc3ccccc3s2)c1`, the figure is 14.1 µM (active); as for `CCCCC(=O)OCC(=O)[C@H]1[C@H](C)C[C@@H]2[C@@H]3C[C@@H](F)C4=CC(=O)C=C[C@]4(C)[C@@]3(F)[C@@H](O)C[C@@]21C`, “inactive”. Take `C=Cc1ccc(C(=O)N2CCCC(CCC(=O)N3CCN(c4ccccn4)CC3)C2)cc1` (stereo not given): the Potency was 17.8 µM (active). Next, `CCC(C)[C@@H](N)C(=O)O` (stereo not given in full): “inactive”; `O=C(Nc1cccc(Cl)c1)c1csnn1`: “inactive”. As for `Cn1c(=O)c2c(nc(NCCNC(=O)c3ccco3)n2Cc2ccccc2F)n(C)c1=O`, the entry is “inactive”; as for `COc1ccc2c(C)c(CCC(=O)NCc3ccc(OC)c(OC)c3)c(=O)oc2c1`, “inactive”.

As for `CCOc1cccc(CC(=O)N2CCc3c([nH]c4ccccc34)C2c2ccc(F)cc2)c1OCC` (stereo not given), the Potency result is “inactive”. For `CCCC(=O)O[C@]1(C(=O)COC(=O)CC)CC[C@@H]2[C@@H]3CCC4=CC(=O)CC[C@]4(C)[C@H]3[C@@H](O)C[C@@]21C`, the Potency result was “inactive”. Next, `CC(=O)NC(=O)c1ccccc1O`: “inactive”; `COc1cc(NC(=O)c2nn(-c3ccc(C)cc3)c(=O)c3c2c2ccccc2n3C)cc(OC)c1OC`: “inactive”.

For the compound `CCOc1cccc(/C=N/N2C(=O)CSC2=S)c1O`, the Potency was 10 µM (active). `COc1cc([C@@H]2c3cc4c(cc3[C@@H](O[C@@H]3O[C@@H]5CO[C@@H](C)O[C@H]5[C@H](O)[C@H]3O)[C@H]3COC(=O)[C@H]23)OCO4)cc(OC)c1OP(=O)(O)O`: the Potency result is “inactive”. Next, `O=S(=O)(N1CCCCC1)N1CCNCC1`: 15.8 µM (active); `COc1cccc(-c2coc3cc4oc(=O)c(CC(=O)O)c(C)c4cc23)c1`: “inactive”; `CN(C)CCCSc1ccccc1NC(=O)/C=C/c1ccccc1`: “inactive”. Next, `Cc1cn([C@H]2CC(F)[C@@H](CO)O2)c(=O)[nH]c1=O` (stereo not given in full): “inactive”; `Cc1c(CCC(=O)O)c(=O)oc2cc3occ(-c4ccccc4)c3cc12`: 11.2 µM (active); `COc1ccc(-c2ccc(=O)n(CC(=O)Nc3ccc(Br)cc3F)n2)cc1`: “inactive”. Next, `CCC(C)Nc1oc(-c2ccc(COc3ccc(Cl)cc3)o2)nc1C#N` (stereo not given): “inactive”; `COC(=O)[C@@H]1CC2=CC(=O)CC[C@]2(C)[C@@]23O[C@@H]2C[C@@]2(C)[C@@H](CC[C@@]24CCC(=O)O4)[C@H]13`: “inactive”; `COc1ccc(OC)c(-c2noc(N3CCN(c4cc(Cl)ccc4C)CC3)n2)c1`: “inactive”.

Take `COc1ccc2c(c1)C(=O)Nc1cc(Cl)ccc1N2`: the Potency was 12.6 µM (active). `CC(=O)Oc1ccccc1C(=O)Nc1ncc([N+](=O)[O-])s1`: the Potency result was “inactive”. As for `C=C1c2c(Cl)ccc(O)c2C(O)=C2C(=O)[C@]3(O)C(O)=C(C(N)=O)C(=O)[C@@H](N(C)C)[C@@H]3[C@@H](O)C12` (stereo not given in full), the figure is 10 µM (active).

On to `Cn1c(=O)n(Cc2c(F)cccc2Cl)c(=O)c2c1nc1n2CCN1c1ccc(F)cc1`, for which the Potency result was “inactive”. As for `NNc1nnc(Cc2ccncc2)c2ccccc12`, the entry is “inactive”; as for `Cc1ccc(NC(=O)c2cc(S(=O)(=O)NCCC3=CCCCC3)ccc2F)cc1C`, “inactive”. As for `COc1ccc(CCC(=O)NCCc2csc(-c3ccc(Cl)cc3)n2)cc1`, the entry is “inactive”.

`Cn1cnc2c1c(=O)n(Cc1c(Cl)cccc1Cl)c(=O)n2C`: the Potency was 20 µM (active). Next, `COc1ccc(/C=N/NC(=O)Cn2cc(C(F)(F)F)ccc2=O)cc1`: “inactive”.
